The list is not random: actives were taken first. Their share in the collection is about 21%.
VP16 counter – VP16 counterscreen qHTS for inhibitors of ROR gamma transcriptional activity. hit rate 3.5% among 310,000. AID 2546, 2010. Potency, µM (doses to about 53.6 µM), without a hit: top-dose activity, negative = inhibition, hits mostly inhibitors. Drosophila S2 Gal4-VP16 UAS-luciferase, luminescence, 20 h;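 also: Gal4-VP16 expression switched on by copper sulfate through the metallothionein promoter; potency is read from the fitted curve at half-maximal effect; nearly all actives have a fitted effect of over 50% in size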
ELG1 DNA repair – qHTS screen for small molecules that inhibit ELG1-dependent DNA repair in human embryonic kidney (HEK293T) cells expressing luciferase-tagged ELG1. hit rate 2.3% among 330,000. AID 504467, 2011. Potency, µM (doses to about 46.1 µM), for the others: at the top dose activity change, negative = inhibition, actives largely listed as inhibitors. HEK293T ELG1-luciferase reporter, luminescence, 16 h; DNA damage induced by 5-fluorouridine; also: potency is read from the fitted curve at half-maximal effect; nearly all actives have a fitted effect of over 55% in size
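Cells (2,000 per well) received 5-fluorouridine plus test compound or DMSO and were incubated 16 hr at 37 °C, 5% CO2. Luciferase activity was read by luminescence 30 min after ONE-Glo addition; signal suppression marked inhibition of damage-induced ELG1 function.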
DT40 TDP1 CPT – qHTS for Inhibitors of human tyrosyl-DNA phosphodiesterase 1 (TDP1): qHTS in cells in presence of CPT; chicken DT40 Tdp1-/-;hTDP1 cells + 20 nM CPT, ATP luminescence, 48 h; Potency, µM (series often up to 46.2 µM), without a hit: at the top dose activity change, negative = growth inhibition, actives largely listed as inhibitors; hit rate 12% among 420,000; AID 686979, 2013; also: potency is read from the fitted curve at half-maximal effect; nearly all actives have a fitted effect of over 55% in size
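Cell growth measured by CellTiter-Glo luminescence after a minimum 48 h, 37 C compound exposure with 20 nM CPT in Tdp1-knockout DT40 cells stably expressing hTDP1, seeded 400/well; qHTS titration format.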
RORgamma inh – qHTS for inhibitors of ROR gamma transcriptional activity | AID 2551, 2010 | Potency, µM (highest dose often 53.6 µM), without a hit: at the top dose activity change, negative = inhibition, hits mostly inhibitors | Drosophila S2 Gal4-RORgamma UAS-luciferase reporter, 20 h | Nuclear receptor ROR-gamma (Mus musculus), P51450 | hit rate 5.4% among 310,000; also: potency is read from the fitted curve at half-maximal effect; nearly all actives have a fitted effect of over 60% in size
Target sequence (P51450 whole entry, looked up, the tested form may be a part): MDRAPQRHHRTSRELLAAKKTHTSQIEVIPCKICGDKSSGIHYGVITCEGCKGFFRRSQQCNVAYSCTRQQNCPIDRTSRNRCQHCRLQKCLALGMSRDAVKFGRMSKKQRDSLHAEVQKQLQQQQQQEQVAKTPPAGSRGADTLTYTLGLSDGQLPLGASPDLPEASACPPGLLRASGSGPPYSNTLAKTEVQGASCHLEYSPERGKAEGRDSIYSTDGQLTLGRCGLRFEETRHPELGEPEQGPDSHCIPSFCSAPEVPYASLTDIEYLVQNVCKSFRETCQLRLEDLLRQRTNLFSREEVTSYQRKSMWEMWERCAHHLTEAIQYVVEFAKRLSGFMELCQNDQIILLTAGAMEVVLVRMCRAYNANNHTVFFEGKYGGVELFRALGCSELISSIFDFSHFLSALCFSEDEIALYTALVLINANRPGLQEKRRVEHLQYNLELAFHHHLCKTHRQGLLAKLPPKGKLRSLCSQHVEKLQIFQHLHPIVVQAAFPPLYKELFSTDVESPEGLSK
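Drosophila S2 cells stably expressing Gal4-DBD/mouse RORγ fusion under metallothionein promoter plus UAS-luciferase; compound 1 h, then 700 uM CuSO4 induction for 20 h at ambient temperature; inhibition read as reduced luminescence.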
IL1B secr inh – qHTS for Inhibitors of Inflammasome Signaling: IL-1-beta AlphaLISA Primary Screen; AID 743279, 2014; THP-1 LPS/ATP IL-1B secretion, AlphaLISA, 16 h; stronger effect = lower value; activity change, % at 57.5 µM; hit rate 4.7% among 360,000; in the data active = activity change below about -50%; inconclusive = mostly about -30% to -49%
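THP-1 cells pretreated 1 hr with compounds (up to 57.5 uM final), then stimulated with LPS (250 ng/mL final) plus ATP (1.25 mM final); secreted IL-1B measured by AlphaLISA after 16 hr, decreased signal indicating inhibition.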
DT40 TDP1 no CPT – qHTS for Inhibitors of human tyrosyl-DNA phosphodiesterase 1 (TDP1): qHTS in cells in absence of CPT. Potency, µM (series often up to 46.2 µM), inactives show at the top dose activity change, negative = growth inhibition, hits mostly inhibitors. hit rate 15% among 420,000. AID 686978, 2013. DT40 Tdp1-/- hTDP1 cells, no CPT, ATP luminescence, 48 h; also: potency is read from the fitted curve at half-maximal effect; nearly all actives have a fitted effect of over 55% in size
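Growth of hTDP1-complemented DT40 Tdp1-knockout cells is measured by ATP luminescence after at least 48 hr compound exposure at 37 °C, with DMSO substituting for the 20 nM CPT used in the parallel screen.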
* hit, by the source's call; ? = inconclusive; nt = not tested or not shown; ! = not active in a repeat; [ ] = remark or other dose. Unless noted, calls follow the shape of the dose curve; as a rule, active = well fitted curve in the direction sought with a large enough effect; inconclusive = small, poorly fitted or top-dose-only effect, or another doubt; inactive = no such curve, though single readings can be large; an effect the other way counts as inactive or inconclusive. % is scaled to controls: 0 for no effect and ±100 for the full control effect.

SMILES	VP16 counter	ELG1 DNA repair	DT40 TDP1 CPT	RORgamma inh	IL1B secr inh	DT40 TDP1 no CPT
Cn1c(N2CCN(C(c3ccccc3)c3ccccc3)CC2)nc2ccccc21	13µM*	?	?	11µM*	-84*	18µM*
C[C@@H]1CN([C@@H](C)CO)C(=O)CCCn2nncc2CO[C@@H]1CN(C)C(=O)Nc1ccc(N2CCN(C)CC2)cc1	nt	nt	6%	nt	5	3%
COc1cc(C=CC(=O)c2ccccc2)cc(OC)c1OC	nt	nt	5.8µM*	nt	-115*	8.2µM*
CCOC(=O)c1ccc(NC(=O)CC2S/C(=N/N=C/c3c[nH]c4ccccc34)NC2=O)cc1 (configuration not stated)	-17%	12%	-23%	?	-68*	?
COc1ccc2nc(SCC(=O)NC3(C#N)CCCCC3)[nH]c2c1	nt	2%	-26%	nt	-8	-19%
Cc1nn(C)c(C)c1C1C(C#N)=C(N)Oc2n[nH]c(C)c21 (configuration not stated)	1%	3%	7%	-3%	0	-5%
COc1ccc(Cl)cc1NC(=O)c1ccco1	0%	5%	-9%	-4%	0	?
Cc1nn(C(=O)c2ccccc2)c(C)c1Sc1ccc(Cl)cc1	nt	nt	?	nt	nt	8.2µM*
S=C(Nc1ccc(Cl)cc1)c1nc2ccccc2[nH]1	20µM*	?	?	11µM*	-3	?
CCC(CC)C(=O)Nc1ccc(Cl)c(Cl)c1	9%	-9%	-29%	20%	13	13µM*
CN(CC1CCCO1)S(=O)(=O)c1ccc(C(=O)Nc2nccs2)cc1 (configuration not stated)	5%	2%	-26%	-26%	0	?
COc1ccc(-n2nc(C(=O)O)c3ccccc3c2=O)cc1	-2%	2%	-21%	-1%	5	-28%
CCOC(=O)c1sc2ccccc2c1S(=O)(=O)NCc1ccc(F)cc1	nt	nt	2%	nt	nt	4%
CCC(=O)c1ccc(OCC(=O)N(Cc2nnc(-c3ccccc3Cl)o2)C2CC2)cc1	nt	?	?	nt	-10	?
Cc1c(C(=O)Nc2nc(-c3ccc(F)cc3)ns2)oc2ccc(Cl)cc12	nt	nt	-4%	nt	nt	-4%
Cc1sc2ncnc(Sc3ccccc3C(=O)Nc3ccccc3Cl)c2c1C	15%	?	23µM*	?	-9	18µM*
CCOC(=O)c1sc2nc(C)nc(N3CCCCC3C)c2c1C (configuration not stated)	4%	?	?	-10%	30	?
COc1ccccc1CCn1c(=O)c(-c2cccc(F)c2)nc2cncnc21	-1%	nt	-2%	-16%	nt	4%
COc1ccc(-c2cc(C(F)(F)F)n3nc(C(=O)Nc4sc5c(c4C(=O)OC(C)C)CCC(C)C5)cc3n2)cc1 (configuration not stated)	nt	nt	13%	nt	nt	1%
COc1ccccc1N(CC(O)Cn1c2ccccc2c2ccccc21)S(=O)(=O)c1ccccc1 (configuration not stated)	-18%	?	?	?	-101*	?
COc1ccccc1NC(=O)c1cccc(N2C(=O)C3C4C=CC(C4)C3C2=O)c1 (configuration not stated)	-10%	1%	-16%	0%	49	2%
S=c1[nH]cc(-c2ccccc2)n1-c1cccc(Cl)c1	4.5µM*	-9%	?	2.5µM*	-4	?
Cc1ccc(NC(=O)C2COc3ccccc3O2)cc1C (configuration not stated)	18%	?	-5%	?	0	-6%
COc1cc(-c2noc(-c3ccccc3C(=O)NCc3ccco3)n2)cc(OC)c1OC	6%	4.6µM*	?	35%	-24	?
Cc1c(C(=O)OCc2ccccc2)[nH]c2c1C(=O)CC(c1ccc(C(C)(C)C)cc1)C2 (configuration not stated)	nt	nt	?	nt	nt	18µM*
SMILES	VP16 counter	ELG1 DNA repair	DT40 TDP1 CPT	RORgamma inh	IL1B secr inh	DT40 TDP1 no CPT
O=C(Cn1c(-c2ccccc2)c[n+]2ccsc12)c1ccc(Br)cc1	9%	?	7.3µM*	37%	-86*	3.3µM*
Cc1cc(C(=O)OCC(=O)NCc2ccco2)c(C)n1-c1ccc(F)cc1	-3%	5%	0.65µM*	9%	21	0.82µM*
CCOCCCN1CN(Cc2ccco2)CNC1=S	-4%	?	-5%	11µM*	10	-2%
Cc1ccccc1NC(=O)CSc1nc2c(oc3ccccc32)c(=O)n1-c1ccccc1F	nt	nt	?	nt	nt	23µM*
CCCN(CCC)S(=O)(=O)c1ccc(C(=O)Nc2nnc(COC)o2)cc1	2.2µM*	18µM*	?	0.56µM*	22	?
O=C(CCN1Cc2ccccc2OC(c2ccccc2F)C1)N1CCC(N2CCCC(O)C2)CC1 (configuration not stated)	nt	nt	2%[9.04 µM]	nt	nt	-21%
O=C(/C=C/c1ccc2c(c1)OCO2)c1ccccc1	28%	nt	nt	?	nt	nt
CC(C)(C)c1ccc(C(=O)CCCN2CCC(OC(c3ccccc3)c3ccccc3)CC2)cc1	11µM*	nt	12µM*	0%[10 µM]	nt	6µM*
CN(C)c1cccc2c1c(NC(=O)Nc1ccc(F)cc1F)nn2C	7%	4%	?	-3%	-53*	?
O=C(Nc1cnccn1)c1cccs1	8%	5%	-27%	-7%	-10	-17%
COc1ccc2nc(Nc3ccccc3OC)sc2c1	?	?	?	?	-8	21µM*
Cc1cccc(C(=O)N2CCC[C@H]2C(=O)N2CCC[C@H]2C(=O)NCc2ccncc2)c1	nt	nt	1%	nt	36	1%
O=C(CNC(c1ccccc1)c1ccccc1)Nc1ccccc1-c1ccccc1	?	?	?	?	16	18µM*
Cc1nnc2sc(-c3csc4c3CCCC4)nn12	1%	?	14%	-35%	23	-8%
CNC(=S)NNC(=O)c1ccccc1Cl	-3%	0%	3%	?	2	0%
COc1ccc(-c2cc(C(=O)NCc3cn(C)nc3C)c3ccccc3n2)cc1OC	17%	?	15µM*	37%	-4	?
CC1CN(C(=O)c2ccc(NS(=O)(=O)c3ccc(C(C)(C)C)cc3)cc2)CC(C)O1 (configuration not stated)	nt	-13%	15µM*	nt	48	9.2µM*
Cc1[nH]nc2nc(SCC(=O)NCC3CCCO3)n(-c3ccc(Br)cc3)c(=N)c12 (configuration not stated)	-1%	-25%	15µM*	-18%	-24	?
CCOC(=O)C1=C(O)/C(=C\c2cc(C)n(-c3ccccc3F)c2C)N=C1C	5%	-16%	12µM*	1%	5	23µM*
Cc1ccc(C(=O)NNC(=S)NC(=O)COc2ccccc2)cc1	-20%	2%	15µM*	?	33	6.5µM*
